# Screening results deposited in PubChem BioAssay by Broad Institute.
# This is one part of a sample in which hits are shown more often than they occur.
# BL2 CD40 inh: inhibitors of CD40-induced NF-kB signaling, primary screen, BL2 cells, luciferase reporter, single point. 83,000 tested, 0.94% active. CD40L-induced, 4 h. inhibition, % at 10 µM. AID 1053188, 2014;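 active means mean inhibition of at least 50% with a set share of replicates also reaching that level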;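 further: 0% = neutral control wells and 100% = IKK inhibitor VII at 50 µM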
# Starred values were filed as active, the others as inactive; [ ] = dose if it differs, or a comment.
SMILES,BL2 CD40 inh
CC(C)NC(=O)Nc1cccc2c1O[C@H](CN(C)C(=O)OC(C)(C)C)[C@H](C)CN(C)C2=O,-106
CCC(=O)N[C@H]1C=C[C@@H](CC(=O)NCCN2CCCCC2)O[C@@H]1CO,1
COc1ccc(N2CCN(C(=O)COc3cccc4ccccc34)CC2)cc1,-6
COc1ccc(CN2CC3(CN(S(=O)(=O)c4ccc(C)cc4)C3)c3c([nH]c4cc(OC)ccc34)[C@H]2CO)cc1,55*[25 µM]
CO[C@H]1CN(C)C(=O)c2cc(NC(=O)c3ccc4c(c3)OCO4)ccc2OC[C@H](C)N(CCC(F)(F)F)C[C@H]1C,16[25 µM]
C[C@H](CO)N1C[C@H](C)[C@@H](CN(C)CC2CC2)OCc2ccccc2-c2c(n(C)c3ccccc23)C1=O,0
O=C(O)c1cccnc1SCCc1ccccc1,-58
CC(C)CC#Cc1ccc([C@H]2[C@@H](CO)N3C(=O)CN(C(=O)c4ccccn4)C[C@@H]23)cc1,-10[25 µM]
Nc1ncnc2nc(-c3ccc(N4CCOCC4)nc3)cc(-c3cccc(Br)c3)c12,-20[25 µM]
CCc1cnc(N2[C@H](CO)[C@@H](c3ccc(C#Cc4ccccc4F)cc3)[C@@H]2C#N)s1,42[25 µM]
CS(=O)(=O)N1CC2C(c3ccc(Br)cc3)C(C1)N2CC(F)(F)F (stereo unspecified),5
CC(C)NC(=O)N1C[C@@H]2C(c3ccccc3)[C@H](C1)N2CC(F)(F)F (stereo partly specified),6
COc1ccc(S(=O)(=O)N(C)C[C@H]2OCc3ccccc3-c3c(n(C)c4ccccc34)C(=O)N([C@H](C)CO)C[C@@H]2C)cc1,14
CCc1cccc2sc(N(CCCN3CCOCC3)C(=O)CS(=O)(=O)c3ccccc3)nc12,-1
CC(=O)OCC=C1CCC2C3CCC4=CC(=O)CCC4(C)C3C(O)CC12C (stereo unspecified),7
CC(C)Cc1ccc(C(C)CC2=CCC(CN(C)C)C2=O)cc1 (stereo unspecified),94*
C[C@H]1CN(C)C(=O)c2cccc(N(C)C)c2O[C@H]1CN(C)S(C)(=O)=O,3
N#C[C@@H]1[C@H](c2ccccc2C2=CCCC2)[C@@H](CO)N1C(=O)c1ccccn1,7[25 µM]
C[C@@H]1CN([C@H](C)CO)C(=O)c2c(c3ccccc3n2C)-c2ccccc2CO[C@@H]1CN(C)C(=O)Nc1ccccc1C(F)(F)F,34[25 µM]
COc1ccccc1S(=O)(=O)N[C@H]1CC[C@@H](CCNC(=O)C2CCCC2)O[C@@H]1CO,-7
COc1cc(/C=N/n2cnnc2)ccc1OCC(=O)N1CCOCC1,6
C[C@@H]1CN([C@H](C)CO)C(=O)c2ccccc2-c2ccccc2CO[C@@H]1CN(C)Cc1ccccc1,11
C[C@@H]1CN([C@@H](C)CO)C(=O)CCCn2cc(nn2)CO[C@H]1CN(C)Cc1ccc(O)cc1,4
N#Cc1cccc(-c2ccc(C3[C@H]4CNC[C@@H]3N4C(=O)Nc3ccccc3F)cc2)c1 (stereo partly specified),-54
C[C@H]1CN([C@@H](C)CO)C(=O)c2ccccc2-c2ccccc2CO[C@@H]1CN(C)S(C)(=O)=O,-26[25 µM]
SMILES,BL2 CD40 inh
O=S(=O)(c1ccccc1)N1CCCCN2[C@@H](CO)[C@@H](c3ccc(-c4ccccc4F)cc3)[C@@H]2C1,6
COc1ccc2c3c(n(C)c2c1)[C@@H](CO)N(C(=O)CN(C)C)CC31CCN(Cc2cncnc2)CC1,25[25 µM]
OCCNCCCCOc1ccc(F)cc1,5
CC=Cc1cc2c(c(=O)o1)C(=O)C(O)C(C)O2 (stereo unspecified),41*
O=C(c1ccccc1)N1CCN(C2CCCCCC2)CC1,-3
COc1ccc(S(=O)(=O)Nc2ccc3c(c2)C(=O)N([C@H](C)CO)C[C@H](C)[C@@H](CN(C)Cc2ccc(C(F)(F)F)cc2)OCCCC[C@@H](C)O3)cc1,53*[25 µM]
CC1OC(CC(=O)O)CC2=C1C(=O)c1c(O)cccc1C2=O (stereo unspecified),104*
CC(C)C#Cc1ccc([C@H]2[C@@H](C#N)N(C(=O)c3ccccn3)[C@@H]2CO)cc1,-11[25 µM]
Cc1cccc(S(=O)(=O)N2C[C@@H]3N[C@H](C2)C3c2ccc(-c3cccc(C#N)c3)cc2)c1 (stereo partly specified),-7
Cc1onc(-c2ccccc2Cl)c1-c1nc(-c2ccccn2)no1,6
Cn1cnc([N+](=O)[O-])c1S(=O)(=O)Oc1cccc2ccccc12,101*
CC(C)NC[C@H]1[C@@H](c2ccc(C3=CCCC3)cc2)[C@@H](CO)N1C(=O)CC1CC1,4
CC(C)(C)N1CC(c2nc3ccccc3n2Cc2ccccc2)CC1=O (stereo unspecified),14
C[C@H](O)C#Cc1ccc([C@H]2[C@@H](CO)N3CCCCN(CC4CCOCC4)C[C@@H]23)cc1,7
O=C(Nc1cccc(-c2cn3ccccc3n2)c1)c1cnccn1,-25
O=C(Nc1nc2ccccc2s1)c1cnccn1,28
O=C(N/N=C/c1cccnc1)c1ccc2c(c1)OCO2,-33
O=S(=O)(c1ccccc1)N1CC2(C1)[C@H](c1ccccc1)[C@H](CO)N2CCC(F)(F)F,7[25 µM]
COc1ccc(NC(=O)N(C)C[C@H]2Oc3ccc(NS(=O)(=O)c4ccc(F)cc4)cc3C(=O)N([C@@H](C)CO)C[C@H]2C)cc1,0
COc1ccc(S(=O)(=O)Nc2ccc3c(c2)C(=O)N([C@@H](C)CO)C[C@@H](C)[C@@H](CN(C)Cc2ccc(C(F)(F)F)cc2)OCCCC[C@H](C)O3)cc1,73*[25 µM]
Cc1cccc(S(=O)(=O)N(C)C[C@H]2OCc3ccccc3-c3c(n(C)c4ccccc34)C(=O)N([C@H](C)CO)C[C@@H]2C)c1,9
COc1ccc(C(=O)/C=C/Sc2nc3ccccc3o2)cc1,75*
O=C(Cc1ccccc1)N1CC[C@@H]2[C@H]1c1cc(C#Cc3cccc(F)c3)ccc1N[C@@H]2CO,82*[25 µM]
N#Cc1cccc(-c2ccc(C3[C@@H]4CN(S(=O)(=O)c5ccc(F)cc5)C[C@H]3N4)cc2)c1 (stereo partly specified),-6
CC(=O)N(C)C[C@H]1Oc2c(NS(C)(=O)=O)cccc2C(=O)N(C)C[C@H]1C,2
SMILES,BL2 CD40 inh
Cc1csc(N=Nc2ccc(N(C)C)cc2)[n+]1[O-],80*
COc1ccc(OCc2ccc(C(=O)N3CCOCC3)cc2)cc1,-23
COc1cccc(/C=N/Nc2ccc(C(=O)O)cc2)c1O,96*
Cc1cc(C)cc(N2C(=O)CC(Sc3nnnn3-c3ccccc3)C2=O)c1 (stereo unspecified),99*
CC[C@@H]1C/C=C\C[C@@H](C(C)C)NC(=O)CCC(=O)N1,2[25 µM]
O=C(O)c1ccccc1O,4
Cc1c(CCOC(=O)C23CC4CC(CC(C)(C4)C2)C3)sc[n+]1CC(=O)c1ccccc1,42
Cc1noc(C)c1NC(=O)N(C)C[C@H]1OCCCC[C@H](C)Oc2ccc(NC(=O)Nc3ccc(C(F)(F)F)cc3)cc2C(=O)N([C@H](C)CO)C[C@@H]1C,27[25 µM]
Nc1ccc(Sc2nnnn2-c2ccccc2)c(Cl)c1,4
